Measured values taken from PubChem BioAssay (NCI).
About 83,000 compounds went through this panel and 20% of them were active in at least one assay; those are over-represented in the sample as a whole.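 A percent growth of 40 corresponds to 60% growth inhibition; 0 means no net growth; -100 means all cells died. Active threshold: below 10.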 Calls of active or inactive are those of the source.

Columns and labels:
Assay in all cases: NCI-60 one-dose screen, 48 h (100 = growth as untreated, 0 = no growth, -100 = all killed)
Conditions in all cases: 10 µM
NCI-H23 lung = tested on: NCI-H23 lung
NCI-H226 lung = tested on: NCI-H226 lung
NCI-H322M lung = tested on: NCI-H322M lung
HOP-62 NSCLC = tested on: HOP-62 NSCLC
NCI-H460 lung = tested on: NCI-H460 lung
HOP-92 NSCLC = tested on: HOP-92 NSCLC
NCI-H522 lung = tested on: NCI-H522 lung
A549/ATCC NSCLC = tested on: A549/ATCC NSCLC
786-0 renal = tested on: 786-0 renal
COLO 205 colon = tested on: COLO 205 colon
DU-145 prostate = tested on: DU-145 prostate
K-562 leukemia = tested on: K-562 leukemia
MALME-3M melanoma = tested on: MALME-3M melanoma
MDA-MB-231 breast = tested on: MDA-MB-231 breast
RXF 393 renal = tested on: RXF 393 renal
SF-268 CNS = tested on: SF-268 CNS
SF-295 CNS = tested on: SF-295 CNS
SF-539 CNS = tested on: SF-539 CNS
UACC-257 melanoma = tested on: UACC-257 melanoma
M14 melanoma = tested on: M14 melanoma

Measured: growth

C=C1C(=O)O[C@H]2[C@H]1CC/C(COC(=O)OCCCCCOC(=O)OC/C1=C/CC[C@@]3(C)O[C@H]3[C@H]3OC(=O)C(=C)[C@@H]3CC1)=C\CC[C@@]1(C)O[C@@H]21
inactive: NCI-H322M lung 50.9% | A549/ATCC NSCLC 44.3% | SF-295 CNS 45.4%
active: NCI-H23 lung -37.5% | NCI-H226 lung -33% | HOP-62 NSCLC 9.65% | NCI-H460 lung -19.9% | HOP-92 NSCLC -49.6% | NCI-H522 lung -66.2% | 786-0 renal -63.8% | COLO 205 colon -85% | DU-145 prostate -4.53% | K-562 leukemia 1.11% | MALME-3M melanoma -30.1% | MDA-MB-231 breast -87% | RXF 393 renal -69.8% | SF-268 CNS 7.62% | SF-539 CNS -33.1% | UACC-257 melanoma -87%

CN(C)CCCN(Cc1ccccc1O)C(=S)Nc1ccc(Cl)cc1
inactive: NCI-H23 lung 108% | NCI-H226 lung 94.5% | NCI-H322M lung 98.1% | HOP-62 NSCLC 108% | NCI-H460 lung 102% | HOP-92 NSCLC 86.8% | NCI-H522 lung 96% | A549/ATCC NSCLC 98.1% | 786-0 renal 107% | COLO 205 colon 113% | DU-145 prostate 121% | K-562 leukemia 97.5% | MALME-3M melanoma 101% | MDA-MB-231 breast 97% | RXF 393 renal 93.4% | SF-268 CNS 102% | SF-295 CNS 94.7% | SF-539 CNS 104% | UACC-257 melanoma 101%

C[C@@H]1N=C(c2ccc(Br)cc2)Nc2nc3ccccn3c2C1=O
inactive: NCI-H23 lung 53.7% | NCI-H226 lung 68.3% | NCI-H322M lung 74% | HOP-62 NSCLC 55.8% | NCI-H460 lung 32.5% | HOP-92 NSCLC 59.5% | NCI-H522 lung 34.8% | A549/ATCC NSCLC 54.7% | 786-0 renal 83.1% | COLO 205 colon 26.3% | DU-145 prostate 87.7% | K-562 leukemia 24.3% | MALME-3M melanoma 51.8% | MDA-MB-231 breast 52.7% | RXF 393 renal 68.2% | SF-268 CNS 83.4% | SF-295 CNS 40.9% | SF-539 CNS 74.6% | UACC-257 melanoma 69.9%

COc1cc(-c2nc3ccccc3[nH]2)ccc1OCC(=O)N=Nc1c(O)[nH]c2ccccc12
inactive: NCI-H23 lung 90% | NCI-H226 lung 105% | NCI-H322M lung 96% | HOP-62 NSCLC 99.6% | NCI-H460 lung 109% | HOP-92 NSCLC 78.1% | NCI-H522 lung 80.1% | A549/ATCC NSCLC 105% | 786-0 renal 97.8% | COLO 205 colon 74.6% | DU-145 prostate 99.7% | K-562 leukemia 17.5% | MALME-3M melanoma 54.6% | MDA-MB-231 breast 88.8% | RXF 393 renal 106% | SF-268 CNS 94.1% | SF-295 CNS 95.9% | SF-539 CNS 97.8% | UACC-257 melanoma 105%

Cc1ccc2oc(=O)cc(/C(=C3/C=CC=N3)c3ccc[nH]3)c2c1
inactive: NCI-H322M lung 25.4% | MALME-3M melanoma 25.6% | SF-268 CNS 12.7%
active: NCI-H23 lung 9.51% | NCI-H226 lung -7.14% | HOP-62 NSCLC -11.3% | NCI-H460 lung -2.31% | HOP-92 NSCLC 7.28% | NCI-H522 lung -33.2% | A549/ATCC NSCLC -21% | 786-0 renal 3.15% | COLO 205 colon -53.6% | DU-145 prostate 0.492% | K-562 leukemia -0.946% | MDA-MB-231 breast -6.98% | RXF 393 renal -21.7% | SF-295 CNS -23.9% | SF-539 CNS -33.6% | UACC-257 melanoma 6.21% | M14 melanoma -7.95%

CCOC(=O)Nc1ccc2c(c1)C(=O)N(CC)c1ccccc1O2
active: NCI-H460 lung 9.56% | NCI-H522 lung -39% | COLO 205 colon -29.8% | DU-145 prostate 7.48% | K-562 leukemia 8.79% | RXF 393 renal -4.5% | SF-295 CNS 3.36% | SF-539 CNS 4.79%
inactive: NCI-H23 lung 30.1% | NCI-H226 lung 14.5% | NCI-H322M lung 50% | HOP-62 NSCLC 24.8% | HOP-92 NSCLC 33.7% | A549/ATCC NSCLC 19.4% | 786-0 renal 31.1% | MALME-3M melanoma 68% | MDA-MB-231 breast 20.2% | SF-268 CNS 42.1% | UACC-257 melanoma 64.1% | M14 melanoma 11.1%

Cc1[nH]nc2c(=S)[nH]c(=O)[nH]c12
inactive: NCI-H23 lung 103% | NCI-H226 lung 94.3% | NCI-H322M lung 103% | HOP-62 NSCLC 105% | NCI-H460 lung 105% | HOP-92 NSCLC 87.9% | NCI-H522 lung 98.7% | A549/ATCC NSCLC 100% | 786-0 renal 97.3% | COLO 205 colon 109% | DU-145 prostate 106% | K-562 leukemia 105% | MALME-3M melanoma 88.2% | MDA-MB-231 breast 104% | RXF 393 renal 107% | SF-268 CNS 104% | SF-295 CNS 91% | SF-539 CNS 101% | UACC-257 melanoma 90% | M14 melanoma 100%

COc1cc2nc(Sc3sc(N)nc3C)n(-c3ccc(Oc4ccccc4)cc3)c(=O)c2cc1OC
inactive: NCI-H23 lung 90.6% | NCI-H226 lung 89.7% | NCI-H322M lung 123% | HOP-62 NSCLC 110% | NCI-H460 lung 99.5% | HOP-92 NSCLC 79.5% | NCI-H522 lung 83.7% | A549/ATCC NSCLC 83.3% | 786-0 renal 80% | COLO 205 colon 76% | DU-145 prostate 98.3% | K-562 leukemia 78.6% | MALME-3M melanoma 98.3% | MDA-MB-231 breast 90.1% | RXF 393 renal 85.9% | SF-268 CNS 102% | SF-295 CNS 85.4% | SF-539 CNS 81.3% | UACC-257 melanoma 89.7% | M14 melanoma 81.6%
